Source: ChEMBL document CHEMBL4808148, “HDAC6 screening dataset using tau-based substrate in an enzymatic assay yields selective inhibitors and activators” (2021)
The whole screen tested about 5,600 compounds, of which about 150 (2.7%) showed an effect of 50% or more. Many of the other results were omitted from the sample, so strong results are more common in it than they were.

molecular target: T1, Protein deacetylase HDAC6 (Homo sapiens) (UniProt Q9UBN7); conditions: at 10 µM
T1 sequence (whole entry): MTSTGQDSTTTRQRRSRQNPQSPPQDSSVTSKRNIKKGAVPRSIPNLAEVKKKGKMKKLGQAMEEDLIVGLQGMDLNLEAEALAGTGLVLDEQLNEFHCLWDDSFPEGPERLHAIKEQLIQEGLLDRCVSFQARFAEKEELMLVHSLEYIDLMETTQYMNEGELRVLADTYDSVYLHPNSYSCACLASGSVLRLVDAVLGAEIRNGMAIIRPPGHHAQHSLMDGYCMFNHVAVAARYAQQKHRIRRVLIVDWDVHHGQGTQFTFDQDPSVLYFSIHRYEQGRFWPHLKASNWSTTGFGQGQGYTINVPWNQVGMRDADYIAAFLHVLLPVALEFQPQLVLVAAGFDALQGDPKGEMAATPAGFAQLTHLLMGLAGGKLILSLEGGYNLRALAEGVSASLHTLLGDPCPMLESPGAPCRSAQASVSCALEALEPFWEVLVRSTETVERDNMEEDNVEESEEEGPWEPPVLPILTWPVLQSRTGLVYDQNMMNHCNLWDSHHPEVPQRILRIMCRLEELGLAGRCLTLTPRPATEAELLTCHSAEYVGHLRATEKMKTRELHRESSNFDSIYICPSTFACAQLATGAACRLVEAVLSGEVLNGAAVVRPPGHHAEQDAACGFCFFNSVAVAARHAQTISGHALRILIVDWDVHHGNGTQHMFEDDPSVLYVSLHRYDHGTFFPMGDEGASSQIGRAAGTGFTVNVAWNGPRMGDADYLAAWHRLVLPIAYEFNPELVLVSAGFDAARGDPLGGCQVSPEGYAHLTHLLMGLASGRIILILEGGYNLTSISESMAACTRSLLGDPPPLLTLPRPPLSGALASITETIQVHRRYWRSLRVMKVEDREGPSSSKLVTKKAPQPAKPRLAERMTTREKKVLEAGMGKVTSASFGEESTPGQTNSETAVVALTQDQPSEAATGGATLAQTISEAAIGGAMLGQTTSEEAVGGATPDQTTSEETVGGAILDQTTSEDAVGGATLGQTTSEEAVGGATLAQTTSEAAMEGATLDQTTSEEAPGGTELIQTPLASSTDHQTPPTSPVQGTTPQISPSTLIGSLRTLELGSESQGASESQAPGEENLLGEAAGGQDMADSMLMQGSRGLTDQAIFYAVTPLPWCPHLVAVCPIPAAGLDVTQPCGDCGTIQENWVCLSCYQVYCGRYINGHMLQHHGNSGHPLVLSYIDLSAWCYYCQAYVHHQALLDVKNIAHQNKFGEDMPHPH

SMILES	inhibition
O=C1COc2c(CCNCCN(C(=O)CCNCCc3ccc(Cl)c(Cl)c3)C3CCCCC3)ccc(O)c2N1	3.6%
O=C(/C=C/C=C/c1ccc2c(c1)OCO2)N1CCCCC1	61.2%
O=C(NO)c1ccc(O)c(O)c1	56.3%
CCN(CC)Cc1ccc(Nc2ccnc3cc(Cl)ccc23)cc1O	0.37%
CC1(C)OC[C@H](NC(=O)Nc2ccc(Br)cc2Br)[C@H](c2ccccc2)O1	-0.73%
CCn1c(=O)c(-c2ccc(Cl)cc2Cl)cc2cnc(Nc3ccc(N4CCNCC4)c(F)c3)nc21	-3.08%
O=C(NC1CCC1)c1ccc(C#Cc2cccc(F)c2)nc1	24.9%
CC(=O)Nc1ccc(C(=O)O)cc1	-3.9%
COC(=O)[C@H](NC(=O)c1cc(-c2ccccc2)nc2ccccc12)c1ccccc1	0.79%
O=C1N=C(NCc2cccs2)S/C1=C\c1ccc2ncccc2c1	13.2%
CC(C)=CCC[C@](C)(O)[C@H]1CC[C@]2(C)[C@@H]1[C@H](O)C[C@@H]1[C@@]3(C)CC[C@H](O)C(C)(C)[C@@H]3[C@@H](O)C[C@]12C	-3.01%
O=C(O)C1CCCN(CCC=C(c2ccccc2)c2ccccc2)C1 (stereo unspecified)	-1.71%
Cc1cc(O)c2c(=O)c3c(O)cc(O)c4c5c(O)cc(O)c6c(=O)c7c(O)cc(C)c8c1c2c(c34)c(c78)c65	22.2%
CS(=O)(=O)N1CCN(Cc2cc3nc(-c4cccc5[nH]ncc45)nc(N4CCOCC4)c3s2)CC1	3.78%
CCCCCCOc1cc2c(cc1N(C)c1ncc(C(=O)O)cn1)C(C)(C)CCC2(C)C	0.82%
CS(=O)(=O)N(Cc1ccco1)CC(O)Cn1c2ccccc2c2ccccc21 (stereo unspecified)	-5.79%
O=C(/C=C/c1ccccc1)NCCO	44.6%
CCCCc1nc(-c2ccc(OCCCN(CC)CC)cc2)cn1-c1ccc(Oc2ccc(Cl)cc2)cc1	9.56%
Cc1cc(C)c(N(Cc2ccccc2)S(=O)(=O)c2ccc(OCCNC(=O)c3cc4ccccc4o3)cc2)c(C(=O)NO)c1	-0.11%
COc1cccc(NC(=O)/C=C/c2ccc(Cl)cc2)c1	91.8%
CN(C)CC(O)Cn1c2ccc(Br)cc2c2cc(Br)ccc21 (stereo unspecified)	-0.45%
COc1ccc(-c2coc3cc(O)ccc3c2=O)cc1	62.6%

SMILES	inhibition
Nc1c2ccccc2nc2ccccc12	4.21%
COc1cc2ncc(-c3ccccc3)nc2cc1OC	97.5%
CCNC(=O)NS(=O)(=O)c1sc(CC(C)C)cc1-c1ccc(Cn2c(-c3ccccc3)nc(OC)c2C=O)cc1	-1.89%
COC(=O)C1=C(C)NC(C)=C(C(=O)OC/C=C/c2ccccc2)C1c1cccc([N+](=O)[O-])c1 (stereo unspecified)	-8.71%
Cc1ccc2[nH]c(=O)c(C3=NN(C(=O)CCC(=O)O)C(c4ccc(Br)cc4)C3)c(-c3ccccc3)c2c1 (stereo unspecified)	-0.13%
Cc1ccc(-c2ccc(C)cn2)nc1	70.4%
N=C(N)c1cc2ccc(OC(=O)c3cccs3)cc2s1	98.3%
CC[N+](CC)(CC)CCOc1ccc(/C=C/c2ccccc2)cc1	-3.25%
O=C(CN1CCN(Cc2ccc3c(c2)OCO3)CC1)N1c2ccccc2Sc2ccccc21	4.21%
O=C(O)c1ccc(NC(=O)[C@H](Cc2ccc(O)cc2)NC(=O)c2ccccc2)cc1	3.32%
O=C(NC1CCN(CCc2c[nH]c3ccccc23)CC1)c1ccccc1	22.6%
O=c1c2ccccc2nc2n1CCc1c-2[nH]c2ccccc12	7.17%
COc1c(C)cnc(Cn2cc(C#CCC(C)(C)O)c3c(Cl)nc(N)nc32)c1C	0.42%
CC(C)(C)C1CCc2c(sc(NC(=O)c3ccco3)c2C(=O)O)C1 (stereo unspecified)	-1.94%
COc1ccc(O)cc1	1.74%
C=C1/C(=C\C=C2/CCC[C@]3(C)[C@@H]([C@H](C)OCCC(C)(C)O)CC[C@@H]23)C[C@@H](O)C[C@@H]1O	1.22%
CC[C@]1(O)C[C@@H]2CN(CCc3c([nH]c4ccccc34)[C@@](C(=O)OC)(c3cc4c(cc3OC)N(C)[C@H]3[C@@](O)(C(N)=O)[C@H](O)[C@]5(CC)C=CCN6CC[C@]43[C@@H]65)C2)C1	-4.06%
O=c1[nH]cnc2ccccc12	-1.07%
CN(C)c1ccc2c(c1)Sc1cc(N(C)C)ccc1N2	32.3%
CCCCC1OC(=O)c2ccccc21 (stereo unspecified)	4.45%
CN(C)Cc1c(C(=O)NCCOc2ccc(C(=O)NO)cc2)oc2ccccc12	97.9%
NC1(C(=O)N[C@@H](CCO)c2ccc(Cl)cc2)CCN(c2nc[nH]c3nccc2-3)CC1	5%

SMILES	inhibition
O=C(O)CCCCCCCCC(=O)O	0.43%
O=C(c1ccc2c(c1)OCO2)N1CCCCC1	-4.9%
COc1ccc(-n2c(SCc3nc(-c4ccc(C)cc4)no3)nnc2-c2ccncc2)cc1	-7.03%
O=C(N/N=C/c1ccccc1O)c1ccccc1O	77.3%
NS(=O)(=O)c1ccc(S(=O)(=O)Nc2cccc3c(Cl)c[nH]c23)cc1	79.5%
Cn1cc(/C=C2/C(=O)Nc3cccnc32)c2ccccc21	66.2%
COC[C@@H](c1ccc(C(F)(F)F)cc1)N1CCN(C2(C)CCN(C(=O)c3c(C)ncnc3C)CC2)C[C@@H]1C	6.58%
COc1ccc(C2C(=O)c3ccccc3C2=O)cc1	97.2%
C[C@]12CC[C@H](O)CC1=CCC1C2CC[C@]2(C)C(n3cnc4ccccc43)=CCC12 (stereo partly specified)	10.9%
CC(C)Oc1ccc2c(=O)c(-c3ccccc3)coc2c1	-8.43%
CCOc1cccc(NC(=O)c2ccc(N3CCCC3)c(C(F)(F)F)c2)c1	0.15%
COc1ccc(-c2coc3cc(O)cc(O)c3c2=O)cc1	63.1%
Nc1ccc(C(=O)O)c(O)c1	-3.77%
COc1cccc(-c2cc(=O)c3ccccc3o2)c1N	90%
CN[C@H](CC(C)C)C(=O)N[C@H]1C(=O)N[C@@H](CC(N)=O)C(=O)N[C@H]2C(=O)N[C@H]3C(=O)N[C@H](C(=O)N[C@H](C(=O)O)c4cc(O)cc(O)c4-c4cc3ccc4O)[C@H](O[C@H]3C[C@](C)(N)[C@@H](O)[C@H](C)O3)c3ccc(c(Cl)c3)Oc3cc2cc(c3O[C@@H]2O[C@H](CO)[C@@H](O)[C@H](O)[C@H]2O[C@H]2C[C@](C)(NCc3ccc(-c4ccc(Cl)cc4)cc3)[C@@H](O)[C@H](C)O2)Oc2ccc(cc2Cl)[C@H]1O	0.32%
COc1ccc(C(=O)c2ccccc2O)c(O)c1	6.28%
NCC(=O)N1C[C@H](NC(=O)c2ccccc2)C[C@H]1C(=O)O	-0.8%
Cn1ccc2cc(NC(=O)Nc3cccnc3)ccc21	39.6%
O=C(O)c1cc2ccccc2s1	-8.12%
O=C(O)C(O)Cc1ccc(O)c(O)c1 (stereo unspecified)	6.01%
O=C(/C=C/c1ccc(O)c(O)c1)OCCc1ccccc1	13.8%
O=C1COc2nccc(-c3ccccc3F)c2CN1Cc1cc(C(F)(F)F)cc(C(F)(F)F)c1	-5.84%
